Assay results published in the supplement of paper PMC10849652.
The full data set covers some 7,900 targets. This sample favours those with a hit. About 0.6% of all pairs of compound and target were hits.

What was measured:
Test in all cases: log2 fold change, soluble protein after heating vs DMSO (PISA); higher = thermal stabilisation; K562 cells, 10 uM, 30 min; active = over 0.2 and 3.5 SD of the protein, either way, in both replicates (recomputed)
[1] = compound: CC1=C(C=C(C=C1)NC(=O)C2=CC(=CC=C2)C(C)(C)C#N)NC3=CC4=C(C=C3)N=CN(C4=O)C
Outline: (§1)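 Aliquots of K562 cells (2×10^6 cells/mL) treated with 10 μM compound for 30 min were heated for 3 min over 48°C-58°C. After pooling and extraction in PBS with 0.5% NP-40 at 4°C, soluble protein from a 21,000xg, 90 min spin was quantified by TMTpro 16plex LC-MS/MS with channel sums equalised. Thermal stability is expressed against control samples, from duplicates, as a log2 fold change.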

[2] = compound: CC1=C(C=C(C=C1)NC(=O)C2=CC(=CC=C2)N(C)C)NC(=O)C3=CC=C(C=C3)O
Outline: as §1

[3] = compound: CC1=CC=C(C=C1)SC2=C3C=C(SC3=CN=C2)C(=O)N
Outline: as §1

[4] = compound: CC1=NC(=CC=C1)C2=C(N=C(N2)C(C)(C)C)C3=CC4=NC=CN=C4C=C3
Outline: as §1

[5] = compound: CCCCN(Cc1ccc(C(=O)NO)cc1)C(=O)Nc1ccccc1 [Nexturastat A]
Outline: as §1

[6] = compound: CCCS(=O)(=O)Nc1ccc(F)c(C(=O)c2c[nH]c3ncc(-c4ccc(Cl)cc4)cc23)c1F [vemurafenib]
Outline: as §1

[7] = compound: CCCS(=O)(=O)Nc1ccc(F)c(C(=O)c2c[nH]c3ncc(Cl)cc23)c1F
Outline: as §1

[8] = compound: CCCc1cc(C)[nH]c(=O)c1CNC(=O)c1cc(-c2ccnc(N3CCN(C)CC3)c2)cc2c1cnn2C(C)C
Outline: as §1

[9] = compound: CCN(CC)Cc1ccc2cc(COC(=O)Nc3ccc(C(=O)NO)cc3)ccc2c1 [givinostat]
Outline: as §1

[10] = compound: CCN(CCCOc1ccc2c(Nc3cc(CC(=O)Nc4cccc(F)c4)[nH]n3)ncnc2c1)CCOP(=O)(O)O [barasertib]
Outline: as §1

Measured: log2 fold change

PFDN1 (UniProt O60925)
Sequence of UniProt O60925 (O60925 whole entry, looked up): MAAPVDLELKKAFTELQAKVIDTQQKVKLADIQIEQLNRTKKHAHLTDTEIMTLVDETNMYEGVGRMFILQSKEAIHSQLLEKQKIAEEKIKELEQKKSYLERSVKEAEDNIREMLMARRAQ
inactive: [1] 0.039 | [2] -0.131 | [3] 0.089 | [4] 0.041 | [5] -0.071 | [6] 0.172 | [7] -0.019 | [8] -0.016 | [9] 0.004 | [10] 0.002

PSMD3 (UniProt O43242)
Sequence of UniProt O43242 (O43242 whole entry, looked up): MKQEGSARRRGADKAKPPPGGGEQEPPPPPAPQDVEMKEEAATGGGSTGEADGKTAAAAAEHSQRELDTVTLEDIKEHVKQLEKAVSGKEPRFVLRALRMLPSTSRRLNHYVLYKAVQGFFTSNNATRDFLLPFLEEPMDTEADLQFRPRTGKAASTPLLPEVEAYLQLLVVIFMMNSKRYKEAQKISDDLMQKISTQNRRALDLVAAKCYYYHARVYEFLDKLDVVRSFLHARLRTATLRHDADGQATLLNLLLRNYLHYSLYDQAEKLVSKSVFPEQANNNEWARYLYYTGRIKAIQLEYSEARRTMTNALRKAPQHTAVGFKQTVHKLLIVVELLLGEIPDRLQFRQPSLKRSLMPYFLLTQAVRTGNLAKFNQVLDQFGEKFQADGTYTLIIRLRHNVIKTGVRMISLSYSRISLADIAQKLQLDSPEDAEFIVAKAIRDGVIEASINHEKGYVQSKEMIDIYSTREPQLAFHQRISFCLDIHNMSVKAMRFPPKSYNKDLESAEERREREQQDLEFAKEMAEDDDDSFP
inactive: [1] 0.023 | [2] 0.022 | [3] -0.052 | [4] -0.024 | [5] 0.065 | [6] -0.06 | [7] -0.032 | [8] 0.034 | [9] -0.028 | [10] -0.066

PRKAA1 isoform 2 (UniProt Q13131)
inactive: [1] -0.029 | [2] 0.001 | [3] -0.001 | [4] 0.02 | [5] -0.042 | [6] 0.025 | [7] 0.008 | [8] 0.021 | [9] -0.014 | [10] 0.016

PSME4 (UniProt Q14997)
inactive: [1] 0.017 | [2] -0.02 | [3] -0.024 | [4] -0.017 | [5] -0.034 | [6] -0.014 | [7] -0.005 | [8] -0.043 | [9] 0.022 | [10] -0.007

PRKACA (UniProt P17612)
inactive: [1] -0.002 | [2] -0.008 | [3] -0.023 | [4] 0.043 | [5] 0.099 | [6] 0.015 | [7] 0.019 | [8] -0.019 | [9] 0.006 | [10] -0.008

PTP4A2 (UniProt Q12974)
inactive: [1] 0.026 | [2] -0.045 | [3] 0.012 | [4] 0.076 | [5] -0.069 | [6] -0.002 | [7] -0.129 | [8] 0.02 | [9] -0.022 | [10] -0.006

PRPF4B (UniProt Q13523)
inactive: [1] -0.024 | [2] 0.018 | [3] -0.079 | [4] -0.082 | [5] 0.158 | [6] 0.052 | [7] 0.03 | [8] -0.098 | [9] 0.082 | [10] -0.05

PMM2 (UniProt O15305)
Sequence of UniProt O15305 (O15305 whole entry, looked up): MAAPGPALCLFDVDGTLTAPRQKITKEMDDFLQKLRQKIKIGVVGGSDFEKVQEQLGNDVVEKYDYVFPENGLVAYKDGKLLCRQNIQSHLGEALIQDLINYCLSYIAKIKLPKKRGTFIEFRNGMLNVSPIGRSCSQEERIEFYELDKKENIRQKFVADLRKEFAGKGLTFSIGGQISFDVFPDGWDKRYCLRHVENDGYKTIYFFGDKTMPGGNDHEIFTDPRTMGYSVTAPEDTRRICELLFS
inactive: [1] -0.102 | [2] 0.021 | [3] -0.014 | [4] -0.009 | [5] -0.124 | [6] -0.04 | [7] -0.009 | [8] -0.055 | [9] 0.015 | [10] 0.003

PEF1 (UniProt Q9UBV8)
inactive: [1] -0.011 | [2] -0.075 | [3] 0.027 | [4] 0.013 | [5] 0.032 | [6] 0.008 | [7] 0.073 | [8] -0.045 | [9] 0.022 | [10] 0.122

RAB11FIP1 (UniProt Q6WKZ4)
Sequence of UniProt Q6WKZ4 (Q6WKZ4 whole entry, looked up): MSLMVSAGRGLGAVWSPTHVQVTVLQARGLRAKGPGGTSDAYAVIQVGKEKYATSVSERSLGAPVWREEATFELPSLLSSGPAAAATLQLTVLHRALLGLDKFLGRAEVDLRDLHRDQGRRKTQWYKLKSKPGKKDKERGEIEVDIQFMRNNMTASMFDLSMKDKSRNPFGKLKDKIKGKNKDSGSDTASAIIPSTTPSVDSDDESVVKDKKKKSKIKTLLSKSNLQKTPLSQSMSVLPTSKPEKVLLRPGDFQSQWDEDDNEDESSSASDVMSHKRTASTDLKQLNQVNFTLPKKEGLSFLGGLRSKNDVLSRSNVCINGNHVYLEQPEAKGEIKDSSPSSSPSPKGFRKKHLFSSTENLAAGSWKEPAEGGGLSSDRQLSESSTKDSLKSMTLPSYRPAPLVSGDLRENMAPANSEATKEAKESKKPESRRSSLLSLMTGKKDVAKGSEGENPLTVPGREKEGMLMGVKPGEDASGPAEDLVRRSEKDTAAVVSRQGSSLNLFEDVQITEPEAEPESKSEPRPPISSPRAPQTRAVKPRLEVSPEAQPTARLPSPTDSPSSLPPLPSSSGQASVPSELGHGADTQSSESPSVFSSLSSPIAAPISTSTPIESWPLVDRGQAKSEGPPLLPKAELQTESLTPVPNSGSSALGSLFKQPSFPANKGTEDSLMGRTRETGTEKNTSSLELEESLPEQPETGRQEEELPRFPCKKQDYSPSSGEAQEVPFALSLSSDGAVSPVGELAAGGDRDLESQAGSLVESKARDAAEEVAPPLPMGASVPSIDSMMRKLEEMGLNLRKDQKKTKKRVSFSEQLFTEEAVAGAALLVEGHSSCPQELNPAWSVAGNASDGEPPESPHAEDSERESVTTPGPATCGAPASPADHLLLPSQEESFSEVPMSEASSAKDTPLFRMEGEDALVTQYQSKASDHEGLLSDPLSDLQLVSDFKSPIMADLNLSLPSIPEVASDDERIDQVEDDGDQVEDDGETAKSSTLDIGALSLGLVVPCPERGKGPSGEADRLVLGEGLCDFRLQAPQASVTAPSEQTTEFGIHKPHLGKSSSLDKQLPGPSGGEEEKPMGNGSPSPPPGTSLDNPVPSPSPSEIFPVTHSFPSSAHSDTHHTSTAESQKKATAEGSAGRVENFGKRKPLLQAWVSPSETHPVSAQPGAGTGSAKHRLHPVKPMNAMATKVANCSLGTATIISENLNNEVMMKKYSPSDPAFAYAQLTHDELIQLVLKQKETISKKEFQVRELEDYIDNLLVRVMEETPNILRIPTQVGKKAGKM
inactive: [1] -0.009 | [2] 0.001 | [3] 0.015 | [4] -0.018 | [5] 0.034 | [6] 0.006 | [7] 0.063 | [8] 0.009 | [9] 0.015 | [10] 0.014

PTK2B (UniProt Q14289)
inactive: [1] -0.09 | [2] 0 | [3] 0.06 | [4] -0.008 | [5] 0.217 | [6] -0.129 | [7] 0 | [8] 0.06 | [9] 0.421 | [10] 0.031

PSMC2 (UniProt P35998)
Sequence of UniProt P35998 (P35998 whole entry, looked up): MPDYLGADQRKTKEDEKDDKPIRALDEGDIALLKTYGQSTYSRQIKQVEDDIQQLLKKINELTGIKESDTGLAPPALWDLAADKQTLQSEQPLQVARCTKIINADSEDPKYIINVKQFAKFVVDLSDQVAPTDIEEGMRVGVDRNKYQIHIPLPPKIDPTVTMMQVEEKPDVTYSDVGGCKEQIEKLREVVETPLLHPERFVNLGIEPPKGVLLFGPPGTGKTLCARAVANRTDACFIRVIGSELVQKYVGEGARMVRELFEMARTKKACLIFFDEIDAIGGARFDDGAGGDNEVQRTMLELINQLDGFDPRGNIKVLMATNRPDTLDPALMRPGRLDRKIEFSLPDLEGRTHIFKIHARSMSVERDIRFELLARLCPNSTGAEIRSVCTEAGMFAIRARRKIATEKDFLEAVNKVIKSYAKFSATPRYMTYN
inactive: [1] 0.011 | [2] 0.02 | [3] -0.012 | [4] -0.069 | [5] 0.011 | [6] -0.014 | [7] -0.041 | [8] 0.036 | [9] -0.032 | [10] -0.053

POLR2C (UniProt P19387)
inactive: [1] -0.097 | [2] -0.058 | [3] 0.038 | [4] -0.011 | [5] 0.126 | [6] 0.021 | [7] 0.066 | [8] -0.005 | [9] 0.042 | [10] 0.022

PUF60 (UniProt Q9UHX1)
Sequence of UniProt Q9UHX1 (Q9UHX1 whole entry, looked up): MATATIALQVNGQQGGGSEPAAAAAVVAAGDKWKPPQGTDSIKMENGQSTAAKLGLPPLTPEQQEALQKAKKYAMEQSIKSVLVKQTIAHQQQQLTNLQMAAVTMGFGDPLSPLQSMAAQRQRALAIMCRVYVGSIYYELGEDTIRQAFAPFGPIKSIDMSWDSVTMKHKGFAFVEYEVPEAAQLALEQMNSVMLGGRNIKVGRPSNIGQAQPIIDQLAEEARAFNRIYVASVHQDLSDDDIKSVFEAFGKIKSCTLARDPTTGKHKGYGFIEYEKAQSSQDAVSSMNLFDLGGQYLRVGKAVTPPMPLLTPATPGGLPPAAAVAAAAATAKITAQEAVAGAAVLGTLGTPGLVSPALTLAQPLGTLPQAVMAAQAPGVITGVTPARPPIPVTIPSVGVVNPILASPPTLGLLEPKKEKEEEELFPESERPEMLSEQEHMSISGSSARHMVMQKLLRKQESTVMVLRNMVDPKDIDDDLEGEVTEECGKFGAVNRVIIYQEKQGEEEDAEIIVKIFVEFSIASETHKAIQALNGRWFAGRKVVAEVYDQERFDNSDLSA
inactive: [1] 0.046 | [2] -0.018 | [3] 0.043 | [4] 0.022 | [5] -0.003 | [6] 0.034 | [7] 0.14 | [8] 0.009 | [9] 0.022 | [10] 0.025

PCGF2 (UniProt P35227)
Sequence of UniProt P35227 (P35227 whole entry, looked up): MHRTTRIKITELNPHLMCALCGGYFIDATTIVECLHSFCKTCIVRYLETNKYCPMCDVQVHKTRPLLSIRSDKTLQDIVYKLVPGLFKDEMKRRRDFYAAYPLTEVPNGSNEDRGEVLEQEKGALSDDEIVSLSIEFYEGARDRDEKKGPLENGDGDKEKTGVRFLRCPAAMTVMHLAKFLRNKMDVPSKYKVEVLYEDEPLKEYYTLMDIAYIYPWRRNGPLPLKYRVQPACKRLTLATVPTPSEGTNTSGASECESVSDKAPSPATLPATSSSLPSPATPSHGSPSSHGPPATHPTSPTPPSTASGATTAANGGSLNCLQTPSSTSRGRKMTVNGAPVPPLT
inactive: [1] -0.043 | [2] -0.058 | [3] -0.056 | [4] 0.033 | [5] -0.01 | [6] 0 | [7] -0.033 | [8] 0.056 | [9] 0.046 | [10] 0.113

PTGR2 (UniProt Q8N8N7)
Sequence of UniProt Q8N8N7 (Q8N8N7 whole entry, looked up): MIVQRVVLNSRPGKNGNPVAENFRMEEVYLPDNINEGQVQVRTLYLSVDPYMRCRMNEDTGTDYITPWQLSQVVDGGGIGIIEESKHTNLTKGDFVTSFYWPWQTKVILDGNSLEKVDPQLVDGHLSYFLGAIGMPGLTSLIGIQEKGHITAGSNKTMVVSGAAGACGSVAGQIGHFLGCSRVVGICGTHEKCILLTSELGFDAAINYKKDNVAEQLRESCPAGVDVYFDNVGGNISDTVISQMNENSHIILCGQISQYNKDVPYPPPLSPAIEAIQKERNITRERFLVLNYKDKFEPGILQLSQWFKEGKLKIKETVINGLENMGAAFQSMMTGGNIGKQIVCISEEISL
inactive: [1] -0.022 | [2] -0.058 | [3] 0.022 | [4] -0.056 | [5] -0.175 | [6] -0.022 | [7] -0.021 | [8] 0.234 | [9] 0.139 | [10] 0

POLR3K (UniProt Q9Y2Y1)
inactive: [1] -0.028 | [2] 0.098 | [3] 0 | [4] -0.014 | [5] -0.04 | [6] -0.067 | [7] -0.066 | [8] -0.038 | [9] -0.013 | [10] 0.003

PTPA (UniProt Q15257)
Sequence of UniProt Q15257 (Q15257 whole entry, looked up): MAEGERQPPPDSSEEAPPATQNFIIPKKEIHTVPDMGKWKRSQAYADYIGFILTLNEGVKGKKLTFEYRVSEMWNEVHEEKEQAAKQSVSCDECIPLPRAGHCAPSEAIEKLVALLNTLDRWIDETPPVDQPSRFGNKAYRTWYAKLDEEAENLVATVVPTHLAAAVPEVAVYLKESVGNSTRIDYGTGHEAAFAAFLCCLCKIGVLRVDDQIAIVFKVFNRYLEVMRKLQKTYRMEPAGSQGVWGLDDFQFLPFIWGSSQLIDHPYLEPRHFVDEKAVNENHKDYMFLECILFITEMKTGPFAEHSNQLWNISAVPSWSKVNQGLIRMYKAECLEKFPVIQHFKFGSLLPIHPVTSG
inactive: [1] 0.001 | [2] -0.01 | [3] 0.004 | [4] 0.014 | [5] -0.006 | [6] 0.044 | [7] -0.017 | [8] -0.046 | [9] -0.005 | [10] -0.007

QKI (UniProt Q96PU8)
inactive: [1] 0.05 | [2] -0.037 | [3] 0.019 | [4] 0.036 | [5] -0.109 | [6] 0.033 | [7] 0.084 | [8] -0.045 | [9] 0.023 | [10] -0.003

PLIN2 (UniProt Q99541)
inactive: [1] 0.069 | [2] 0.018 | [3] 0.109 | [4] 0.022 | [5] 0.082 | [6] 0.01 | [7] 0.042 | [8] -0.12 | [9] -0.014 | [10] 0.013

PARL (UniProt Q9H300)
inactive: [1] 0 | [2] 0.025 | [3] 0.02 | [4] 0.002 | [5] -0.098 | [6] -0.014 | [7] 0.057 | [8] -0.036 | [9] 0.068 | [10] -0.022

POMP (UniProt Q9Y244)
inactive: [1] 0.024 | [2] 0.075 | [3] -0.069 | [4] 0.076 | [5] 0.145 | [6] -0.023 | [7] -0.023 | [8] 0.016 | [9] -0.045 | [10] 0.054

PPT1 (UniProt P50897)
Sequence of UniProt P50897 (P50897 whole entry, looked up): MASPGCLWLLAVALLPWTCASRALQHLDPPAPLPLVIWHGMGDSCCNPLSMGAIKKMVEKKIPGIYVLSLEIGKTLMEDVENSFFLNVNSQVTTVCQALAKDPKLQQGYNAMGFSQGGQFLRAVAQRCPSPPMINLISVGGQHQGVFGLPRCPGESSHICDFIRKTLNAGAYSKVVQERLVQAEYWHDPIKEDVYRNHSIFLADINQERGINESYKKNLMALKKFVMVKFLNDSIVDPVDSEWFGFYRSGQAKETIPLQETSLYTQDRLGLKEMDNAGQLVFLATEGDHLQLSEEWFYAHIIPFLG
inactive: [1] -0.017 | [2] 0.009 | [3] 0.046 | [4] 0.013 | [5] -0.081 | [6] 0 | [7] -0.003 | [8] -0.107 | [9] -0.022 | [10] -0.017

PPP2R5E (UniProt Q16537)
inactive: [1] -0.049 | [2] -0.065 | [3] -0.023 | [4] 0.066 | [5] 0.003 | [6] 0.027 | [7] 0.07 | [8] 0.03 | [9] 0.032 | [10] 0.027

PHF5A (UniProt Q7RTV0)
Sequence of UniProt Q7RTV0 (Q7RTV0 whole entry, looked up): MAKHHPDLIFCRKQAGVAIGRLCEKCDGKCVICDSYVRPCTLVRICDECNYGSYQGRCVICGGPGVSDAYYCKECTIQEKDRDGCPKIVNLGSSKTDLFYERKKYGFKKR
inactive: [1] -0.019 | [2] -0.046 | [3] -0.023 | [4] -0.012 | [5] -0.017 | [6] -0.075 | [7] -0.064 | [8] 0.021 | [9] -0.075 | [10] -0.032

PIR (UniProt O00625)
Sequence of UniProt O00625 (O00625 whole entry, looked up): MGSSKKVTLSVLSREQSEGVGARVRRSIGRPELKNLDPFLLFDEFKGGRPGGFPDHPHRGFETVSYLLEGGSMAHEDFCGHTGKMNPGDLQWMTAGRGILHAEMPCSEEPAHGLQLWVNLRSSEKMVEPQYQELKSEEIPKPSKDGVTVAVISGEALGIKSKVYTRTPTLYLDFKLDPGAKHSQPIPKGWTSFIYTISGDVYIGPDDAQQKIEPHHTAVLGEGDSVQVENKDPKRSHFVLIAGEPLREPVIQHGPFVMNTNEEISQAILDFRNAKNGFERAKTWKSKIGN
active: [2] 0.325
inactive: [1] -0.063 | [3] 0.002 | [4] -0.035 | [5] -0.053 | [6] 0.03 | [7] 0.122 | [8] 0.085 | [9] -0.146 | [10] 0.007

PRKAB1 (UniProt Q9Y478)
inactive: [1] -0.055 | [2] 0.026 | [3] 0.022 | [4] 0.01 | [5] -0.002 | [6] 0.031 | [7] 0.017 | [8] 0.109 | [9] 0.08 | [10] 0.026

PMPCA (UniProt Q10713)
inactive: [1] 0.046 | [2] -0.049 | [3] 0.014 | [4] 0.006 | [5] -0.102 | [6] 0.025 | [7] 0.037 | [8] -0.006 | [9] -0.019 | [10] -0.027

POLR2B (UniProt P30876)
inactive: [1] 0.009 | [2] -0.044 | [3] 0.041 | [4] 0.016 | [5] 0.054 | [6] 0.006 | [7] 0.041 | [8] 0.005 | [9] -0.005 | [10] 0.008

PLBD2 (UniProt Q8NHP8)
inactive: [1] -0.053 | [2] 0.058 | [3] 0.02 | [4] -0.051 | [5] -0.053 | [6] -0.028 | [7] 0.001 | [8] -0.008 | [9] 0.004 | [10] -0.013
